Sampled rows, rich in hits. Any-hit rate of the full collection: about 2.4%.
D2 antagonist: antagonizes the human D2 dopamine receptor. HEK293 TREx D2 cells, calcium flux, dopamine EC80. AID 485344. actives 2% (n = 340,000). inhibition, % at 10 µM. P14416; in the data active = inhibition above about 30%; inactive = below that, where a call was filed; note: 0% is about no effect
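Overnight-induced (tetracycline, 30 C) HEK293 T-REx cells carrying force-coupled D2 receive a no-wash calcium dye, then compound, then EC80 dopamine at 180 s; signals are read kinetically throughout.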
D2 PAM-1: positive allosteric modulators of human D2 dopamine receptor; P14416; HEK293 T-REx D2, calcium flux, EC20 dopamine potentiation; potentiation, % at 10 µM; actives 0.34% (n = 340,000);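 active = potentiation over 3 SD above the plate norm, cut at about 30% in these data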; note: 0% is about no effect
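Potentiation of an EC20 dopamine calcium response is measured in a force-coupled, tetracycline-inducible Hek293 Trex D2 line. Compound-only kinetic reads over 180 s flag agonists before dopamine addition.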
D2 ag-1: agonists of human D2 dopamine receptor; P14416; HEK293 T-REx D2 cells, calcium flux agonist mode; activation, % at 2 µM; actives 0.53% (n = 340,000); AID 485358;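 active = activation over 3 SD above normal in the single-dose calcium agonist read, cut at about 30% in these data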; note: 0% is about no effect
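Agonism scored from kinetic calcium signal (1 read/sec, 180 s) following compound pin transfer, after a 10 s baseline. Cells: HEK293 Trex line expressing inducible D2 receptor coupled to calcium, dye-loaded after overnight culture at 30 C.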
D2 ag-2: human D2 receptor agonism in beta-arrestin assay; P14416; DiscoveRx PathHunter D2 beta-arrestin, luminescence, 90 min; 100% = 57 uM dopamine signal; activation, % (concentration not given with the values); actives 0.084% (n = 360,000); AID 624465; in the data active = activation above about 40%; inconclusive = between about 15% and that limit
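Agonist mode: compounds alone added to overnight-plated D2 PathHunter cells for 90 min at 37 C, with 57 uM final dopamine (EC100) defining full response. Beta-arrestin recruitment detected by chemiluminescent reagent, read after 1 h at ambient temperature.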
D2 PAM-2: potentiates the human D2 dopamine receptor allosterically. P14416. DiscoveRx D2 beta-arrestin cells, luminescence, 90 min; 100% = 57 uM dopamine signal. potentiation, % (concentration not given with the values). actives 0.23% (n = 360,000); in the data active = potentiation above about 50%; inconclusive = mostly about 30% to 49%
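PathHunter D2 cells, attached overnight at 37 deg C, received compound in DMSO plus dopamine at EC20 (50 nM final) for 90 min at 37 deg C. Beta-arrestin recruitment was read as luminescence after 1 h with detection reagent at ambient temperature.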
D3 ag: activates human D3 dopamine receptor beta-arrestin recruitment. shares compounds with D2 ag-1. DiscoveRx D3 beta-arrestin cells, luminescence, 90 min. Potency, µM (series often up to 76.9 µM), for the others: top-dose activation, most hits filed as activators. actives 4% (n = 2,300). AID 720506;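 note: potency is the fitted concentration of half-maximal effect; 100% = dopamine control response; nearly all actives have a fitted effect of over 70% in size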
Target sequence (P35462 whole entry, looked up): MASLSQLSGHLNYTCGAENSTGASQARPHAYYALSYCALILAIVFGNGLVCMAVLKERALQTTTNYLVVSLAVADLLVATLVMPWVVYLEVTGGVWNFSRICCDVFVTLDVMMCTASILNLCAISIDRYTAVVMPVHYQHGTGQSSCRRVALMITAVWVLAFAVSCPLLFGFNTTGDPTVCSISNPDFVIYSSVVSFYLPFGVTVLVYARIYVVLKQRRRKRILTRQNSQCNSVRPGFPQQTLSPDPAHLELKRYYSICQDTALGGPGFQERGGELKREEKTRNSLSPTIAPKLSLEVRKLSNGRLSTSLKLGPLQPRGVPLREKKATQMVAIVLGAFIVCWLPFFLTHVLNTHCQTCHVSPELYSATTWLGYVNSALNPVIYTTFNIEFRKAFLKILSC
D2 ag-3: D2 receptor agonism, beta-arrestin counterscreen | shares compounds with D2 ag-1 | DiscoveRx PathHunter D2 beta-arrestin, luminescence, 90 min; response scale: percent relative to full dopamine signal | Potency, µM (highest dose often 76.9 µM), for inactives: at the top dose activation, most hits filed as activators | actives 5.9% (n = 2,300) | AID 720507; note: potency is the fitted concentration of half-maximal effect; % of control where 0% means no effect; nearly all actives have a fitted effect of over 70% in size
* marks the source's active call; other numbers are inactive results; ? = inconclusive; . = no result given; ! = not active in a repeat. Unless noted, calls come from the whole dose curve; as a rule, active = well fitted activation curve with a large enough effect; inconclusive = small, poorly fitted or top-dose-only effect; inactive = flat fitted curve, though single readings scatter.

SMILES	D2 antagonist	D2 PAM-1	D2 ag-1	D2 ag-2	D2 PAM-2	D3 ag	D2 ag-3
COc1ccc(NC(=O)CSC2=Nc3ccccc3C3=NC(CCC(=O)NCCc4ccccc4)C(=O)N23)c(OC)c1 (configuration not stated)	.	1	.	.	.	.	.
Cc1[nH]c2ccccc2c1C(=O)CN1C(=O)C(=O)N(C2CCCC2)C1=O	-3	6	0	0	-2	-15%	-5%
Cc1cccc(C)c1NC(=O)C(=O)NCCCN1CCOCC1	.	.	.	-6	18	.	.
COc1ccc(CN2CCN(C(=O)c3ccco3)CC2)cc1	87*	-20	87*	77*	65*	?	10µM*
COc1ccccc1OCCCCn1c(-c2ccc(Cl)cc2)nc2ccccc2c1=O	.	6	2	.	.	.	.
Cc1nn(-c2ccccc2)c(Cl)c1/C=N/NC(=O)c1ccncc1	-2	3	1	-2	0	.	.
CN(c1ccccc1)S(=O)(=O)c1ccc(NC(=O)c2nc(S(C)(=O)=O)ncc2Cl)cc1	3	8	6	-11	-63	-21%	-11%
CCCNC(=O)c1ccc2c(=O)c(O)c(-c3ccc(F)cc3)[nH]c2c1	.	.	.	2	1	.	.
N/C(=N\OC(=O)c1ccco1)c1cccc(Br)c1	12	0	0	6	23	.	.
CCCCC/C=C/C1=CC(=O)C[C@H](c2ccc3c(c2)OCO3)C1	31*	-4	0	-3	-10	-5%	-1%
CNC(=S)N1CCC(NC(=O)C23CC4CC(CC(C4)C2)C3)CC1	6	-4	0	5	-3	.	.
COc1ccc2oc(C(=O)Nc3cccc(S(=O)(=O)N4CCOCC4)c3)c(C)c2c1	-4	-3	0	1	5	3%	-2%
O=C(c1ccc(C(F)(F)F)cc1)C1CCCN(Cc2cccn2-c2ncccn2)C1 (configuration not stated)	-37	-3	1	-4	-16	.	.
CCOc1ccc(C(=O)c2cn(Cc3ccc(OC)cc3)c3cc(OC)c(OC)cc3c2=O)cc1	.	8	-2	.	.	.	.
O=C(NCc1ccccc1)C1CCN(S(=O)(=O)c2ccc(N3CCCC3=O)cc2)CC1	-14	-2	-2	-2	10	.	.
CCOC(=O)[C@H]1[C@H]2COc3ccc(Cl)cc3[C@@H]2N2C(=O)CN(C)C(=O)[C@@]12C	-8	-18	0	-3	-10	-3%	-3%
Cn1c(=NC(=O)COc2ccccc2)sc2cccc(F)c21	3	-6	2	-1	0	-4%	-2%
CCc1nc(SC)ncc1C(=O)N1CCN(c2cc(C)ccc2C)CC1	.	3	.	.	.	.	.
CC(=O)Nc1nonc1-c1nnc(SCC(=O)Nc2c(C)cccc2C)n1-c1ccccc1	.	-17	4	.	.	.	.
COc1ccc(N2CCN(CC(=O)N3N=CCC3c3ccccc3)CC2)cc1 (configuration not stated)	13	-3	0	0	-3	.	.
COc1ccc2ccccc2c1CN1CCN(C(=O)c2ccccc2)CC1	-16	-15	2	-2	-12	.	.
CCCC(=O)Nc1ccc(OCC(=O)OC)cc1	16	-2	1	1	-8	.	.
Cc1ccc(CN(C(=O)c2ccc(F)cc2)c2ccccn2)o1	.	-10	1	.	.	.	.
Nc1c(Cl)cc(-c2[nH]c3cc(C(=O)NCCO)ccc3c(=O)c2O)cc1Cl	9	3	0	3	3	25%	2%
CCN(CC)c1cc2c(cc1F)c(=O)c(S(=O)(=O)c1cc(C)ccc1C)cn2Cc1ccccc1	.	6	0	.	.	.	.
SMILES	D2 antagonist	D2 PAM-1	D2 ag-1	D2 ag-2	D2 PAM-2	D3 ag	D2 ag-3
OC(CSc1ccc(F)cc1)CN1CCN(c2ccccc2)CC1 (configuration not stated)	76*	-24	80*	?	-17	-3%	20%
Cc1ccccc1CN1CCN(C(C)C(=O)NNC(=O)c2ccc(F)cc2)CC1 (configuration not stated)	25	-15	58*	1	-3	-9%	10%
CCCc1cc(=O)oc2cc(C)cc(OCC(=O)NC(Cc3c[nH]c4ccc(O)cc34)C(=O)O)c12 (configuration not stated)	-24	8	0	-4	-2	.	.
Cc1ccc(C)n1CCN1CCN(C(=O)c2ccc(Cl)cc2)CC1	9	-17	-2	0	-34	.	.
CCOC(=O)c1cc(S(=O)(=O)N2CCN(c3cc(C)ccc3C)CC2)[nH]n1	.	-12	0	.	.	.	.
CCc1ccc(/C=N/NC(=O)c2nnn(-c3nonc3N)c2C(C)C)cc1	18	10	26	1	-5	1%	1%
COc1ccc(CNC(=O)[C@]2(C)CCC[C@@]3(C)C4CC[C@@]5(C)C[C@]4(CCC32)CC5=O)cc1 (some centres not stated)	10	-6	-1	-2	-5	-7%	2%
O=C(NCCc1ccccc1Cl)c1ccc2c(=O)n(-c3ccccc3)c(=O)[nH]c2c1	.	.	0	.	.	.	.
CCc1cccc(CC)c1NC(=S)NCCc1ccc(O)c(O)c1	25	-14	36*	11	-34	40µM*	?
Cc1ccc(C(=O)CN(C(=O)c2ccc(Cl)cc2)N2C(=O)c3ccccc3C2=O)cc1	-7	-2	-1	-1	-3	.	.
O=C(Nc1ccc(Cl)cc1Cl)c1cc(S(=O)(=O)NCc2ccc3c(c2)OCO3)ccc1F	.	16	0	.	.	.	.
O=c1c2ccccc2[nH]c(=S)n1CCCN1CCN(c2ccccc2F)CC1	81*	-29	71*	?	-12	14%	26%
CC1CCN(CCc2nc3cc(NC(=O)Nc4ccccc4)ccc3n2C)CC1	-38	-14	1	2	-12	.	.
CN1CCN(C(=O)N2c3ccccc3C=Cc3ccccc32)CC1	-11	-18	54*	-1	-10	-4%	-4%
CCCCOC(=O)c1ccc(NC(=O)c2cnc3n(c2=O)CCS3)cc1	4	-1	0	1	14	10%	17%
OCC[C@@H]1C[C@H](O)[C@@H](O)[C@@]2(Cc3ccccc3CO2)O1	5	3	-1	-2	-14	.	.

Screening data from PubChem.
